Compounds with a hit are over-represented: about 7.2% of the library has one in this group of screens.
ALR inh – inhibitors of human sulfhydryl oxidase ALR; purified ALR, DTT oxidation, H2O2 HRP-luminol luminescence; actives 3.8% (n = 290,000); P55789; inhibition, % (test concentration not listed);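 active = mean replicate inhibition above about 79%, with every replicate also reaching it, limit read from the data; inconclusive = only one of the two criteria met; inactive = mean below limit and not every replicate reaching it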
AHR act – activates the human aryl hydrocarbon receptor; AHR-responsive luciferase reporter cells, luminescence; activation, % at 5 µM; actives 2.5% (n = 320,000); in the data active = activation above about 47%;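 note: 0% = vehicle wells and 100% = reference agonist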
Mot1-301 SUMO – SUMOylation pathway inhibition by Mot1-301 growth rescue. S. cerevisiae Mot1-301 growth rescue, ATP luminescence, 38.5C; percent above DMSO median, 100 means doubled. growth rescue, % at 18.8 µM. AID 2716. actives 1% (n = 320,000);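 active = every valid replicate shows activation above 250% relative to neutral control wells; inactive = the rest, any valid replicate at or below 250%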;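 note: OY570 slx delta 5 strain wells were the positive control but not used for scaling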
Bfl-1 A1 inh – inhibitors of the anti-apoptotic protein A1, read as caspase activation; MEF A1-2A-BIM cells, Caspase-Glo 3/7 luminescence, 3 h; percent of clofoctol response, vehicle zero; caspase activation, % (no concentration beside the values); actives 0.066% (n = 330,000); AID 2462;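 active = over half of replicate activation scores above 10%, or exactly half above 10 with the replicate mean above 10; inconclusive = replicate mean below 10 yet half the replicates above 10; inactive = over half of replicates below 10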
Efflux pump mplx – inhibitors of Candida antifungal efflux pumps expressed in yeast | S. cerevisiae Candida pump triplex, Nile Red efflux | inhibition, % at 10 µM | actives 0.44% (n = 330,000);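 active = plate passing quality check with inhibition over a set limit, or well fluorescence over plate mean plus 4 SD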;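 note: Nile Red retained in pooled yeast measured as flow cytometry median fluorescence; 0% = buffer negative control and 100% = Enniatin B positive control; higher means more Nile Red kept so more efflux inhibition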
VLA-4 inh – inhibition in a human VLA-4 binding assay | P13612 | actives 0.2% (n = 330,000) | inhibition, % (about 7 µM as worked out from the volumes in the protocol) | VLA-4 expressing cells, ligand binding flow cytometry; in the data active = inhibition above about 50%
An asterisk follows results filed as active; i = inactive; u = inconclusive; x = not tested or not shown.

SMILES	ALR inh	AHR act	Mot1-301 SUMO	Bfl-1 A1 inh	Efflux pump mplx	VLA-4 inh
Cc1c(C)c(C)c(C(=O)c2ccc(NC(=O)c3ccccc3C(=O)O)cc2)c(C)c1C	96*	2	34	1	0	7
COc1ccc(/C=N/c2oc(-c3ccccc3)cc2C#N)cc1	97*	9	-4	2	0	0
O=C(CSc1ccccc1Cl)NC1CCCc2ccccc21 (stereo not drawn)	-6	3	3	1	0	-18
Cc1ccc(-c2nc(Nc3cccc(C)c3)sc2CC(=O)O)cc1	98*	22	-7	-2	0	-23
CCOCCc1c(O)nc(SCC(=O)N2CCOCC2)[nH]c1=O	85*	1	-2	0	0	13
CCOC(=O)c1c(-c2ccccc2)csc1NC(=O)/C(C#N)=C/c1ccc(O)c(OC)c1	6	-1	-23	1	0	i
CCN(CC(=O)NCc1ccc(Cl)cc1)C(=O)CN1C(=O)NC(C)(c2ccccc2)C1=O (stereo not drawn)	-16	-2	39	1	0	-2
O=C(N/C=C/n1cnc2cc(C(F)(F)F)ccc21)c1ccccc1	-15	15	12	1	0	-6
CCCc1ccc2oc(C(=O)N3CCCC3)c(C)c2c1	4	-1	8	-1	0	17
O=C(/C=C/c1ccc(Br)o1)OCc1ccccc1	-11	2	305*	0	0	-1
O=C(COc1ccc(S(=O)(=O)N2CCCC2)cc1)NCc1ccco1	1	6	163	0	0	-5
Cc1ccc(C(=O)NC(=S)NNC(=O)CCN2CCOCC2)cc1	98*	4	8	-1	0	3
NC(=S)N/N=C/c1ccc(C23CC4CC(CC(C4)C2)C3)cc1	-3	-4	-26	1	0.6*	2
O=c1[nH]c(CSc2cccc[n+]2[O-])nc2ccccc12	-4	48*	-29	0	0	4
Cc1c(Cc2ccccc2)c(=O)oc2c(C)c(OC(C)C(=O)N[C@@H](Cc3ccccc3)C(=O)O)ccc12 (stereo partly drawn)	97*	0	-10	1	0	29
O=[N+]([O-])c1cc(/C=N/O)ccc1N1CCCC1	92*	3	1	1	0	29
CCCCc1c(O)nc(SCC(=O)N2CCOCC2)[nH]c1=O	98*	1	23	0	0	15
Oc1ccc(/C=N/n2c(COc3ccccc3)n[nH]c2=S)cc1O	100*	1	1	-1	0	-4
COc1ccc(/C=N\NC(=O)c2ccc(-c3ccccc3)cc2)c(OC)c1OC	-13	x	9	-2	0	10
Brc1ccc2[nH]c3c(NCc4ccccn4)ncnc3c2c1	3	78*	-6	1	0	5
COc1cc(/C=C/c2ccc3cccc([N+](=O)[O-])c3n2)ccc1OCC#N	-19	39	-7	1	0	6
Cc1ccccc1-c1nc(CN2CCC(C(=O)NCCCN3CCCC(C)C3)CC2)c(C)o1 (stereo not drawn)	-8	0	6	-1	0	5
C/C(=N\Nc1ccc(C(=O)O)cc1)c1ccc2c(c1)Nc1ccccc1S2	100*	68*	-24	0	0	-2
COc1ccc(N2CC(O)=C(c3nc(-c4ccccc4)cs3)C2=N)cc1	x	11	-10	0	0	-1
FC(F)(F)c1cc(-c2cccs2)nc(-n2cc(Br)cn2)n1	-8	50*	-4	-1	0	8
SMILES	ALR inh	AHR act	Mot1-301 SUMO	Bfl-1 A1 inh	Efflux pump mplx	VLA-4 inh
O=C(NCCCNC(=O)c1cnccn1)c1cccc(F)c1	-10	-1	-8	0	0	2
COc1ccc(NC(=O)CSc2c(C)n[nH]c2C)cc1	99*	-3	3	0	0	0
C/C(=C\C(=O)c1cccnc1)Nc1ccc(O)cc1	66	20	1	-1	0	-9
COc1ccc(OCC(=O)Nc2ccc(N3CCN(C(=O)c4ccco4)CC3)cc2)cc1	2	1	-4	0	0	2
Nc1cccc(-c2csc(-n3ncc(C(=O)O)c3C(F)(F)F)n2)c1	99*	0	4	1	0	-6
CCOC(=O)c1cc2c(=O)n3cccc(C)c3nc2n(Cc2ccco2)c1=NC(=O)c1ccccc1	89*	-1	-13	0	0	-37
COc1ccccc1C(=O)NCC(=O)NC(C)CCc1ccccc1 (stereo not drawn)	-2	5	340*	0	0	4
CCN(CC)CCN1CCn2c3c(c4cc(C)ccc42)CCCC31 (stereo not drawn)	99*	15	-7	-2	0	-24
CC1CCCN(CCCNC(=O)c2ccc(NC(=O)C3=CSCCO3)cc2)C1 (stereo not drawn)	-2	-2	101	1	0	9
CCN(CCO)c1nc(SC)nc2c1sc1nc(-c3ccco3)c3c(c12)CCC3	97*	1	606	x	0	-17
O=C(c1ccc(Cl)nc1)c1cccs1	6	54*	13	-1	0	-17
Cc1cc(C(=O)Cn2cnc3cc(F)ccc3c2=O)c(C)n1C1CC1	-2	3	9	0	0	-5
O=C(CN1CCOc2ccccc21)NC1CCCCCCC1	99*	0	-6	1	0	-19
Cc1noc(C)c1COc1ccccc1C(=O)N(C)Cc1ccc(C(C)(C)C)cc1	x	1	-12	1	0	38
O=S(=O)(O)c1cc2oc(-c3ccccc3)nc2c2ccccc12	1	15	1	0	0	14
CC(=O)Nc1ccc(NC(=O)Oc2ccccc2)cc1	x	4	109	-1	0	4
CN(c1nc2nonc2nc1NC1CC1)C1CCOC1 (stereo not drawn)	-5	2	-8	-1	0	4
Cn1ccnc1SCC(=O)Nc1cccc([N+](=O)[O-])c1	-7	32	x	0	0	-1
Cc1ccc(CNC(=O)C2CC(=O)N(C3CCCC3)C2)cc1 (stereo not drawn)	-1	-1	-2	0	0	-13
Cc1ccc(NC(=O)c2ccco2)c(NC(=O)c2ccc(Cl)cc2)c1	-6	56*	-15	0	0	6
COc1cccc(Oc2c(C)oc3c(CN4CCCC4)c(O)ccc3c2=O)c1	2	0	45	1	0	4
CC(C)Oc1cccc(C(=O)N/N=C/c2coc3ccccc3c2=O)c1	98*	x	12	0	0	10
CC(=O)Nc1cccc(NC(=O)c2cc3ccccc3o2)c1	-10	8	1	-5	0	1

Source: PubChem
